# Tg IFNy HTS – inhibitors of Toxoplasma gondii growth with IFN-gamma | actives 3.8% (n = 69,000) | Toxoplasma gondii growth in IFN-gamma-treated host cells; stronger effect = lower value | activity change, negative = inhibition, % (concentration not given with the values); in the data active = activity change below about -70%, passing the limit was not always enough;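 also: host cells are HeLa cells infected with Toxoplasma gondii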
# Starred values were filed as active, the others as inactive; ! = repeats disagree. The sample as a whole holds a higher share of hits than the screen did.
SMILES,Tg IFNy HTS
CC(=O)Nc1ccc(Cl)c(C(=O)NCCN2CCCOC2=O)c1,2
COc1cccc(-c2nc(Cn3nnc(C(=O)Nc4ccccc4C)c3C)c(C)o2)c1OC,49
CC(C)OC[C@H]1CCC[C@]12CN(C(=O)N1CCCC1)CCO2,71
CCc1ccc(-c2nccn2Cc2ccc3c(c2)n(C)c(=O)n3C)nc1,23
CCCc1nccn1Cc1nc(-c2ccc(OC)cc2)no1,-39
Cc1cc(C)cc(NC(=O)N2CCC3(CC2)CC(=O)c2ccccc2O3)c1,72
CC1CCCC(C)N1C(=S)NCCCN1CCOCC1 (centres undefined),-80*
CC(=O)NCCC1CCCCN1C(=O)Nc1ccc(Oc2ccccc2)cc1 (centres undefined),-2
CCN1c2cc(C)ccc2-n2cccc2C12CCN(C(=O)Nc1cccc(Br)c1)CC2,-84*
CCN1c2cc(C)ccc2-n2cccc2C12CCN(S(=O)(=O)c1ccc(C)c(C)c1)CC2,-112*
CCN(CC)c1ncnc2c1cnn2CC(=O)NCc1ccc(C)o1,42
Cc1ccc(-c2ncc(CN(Cc3ccccc3)Cc3cccc(C)n3)cn2)cc1,-79*
Cc1nc2ccccc2n1Cc1ccccc1,-58
O=C(CCSc1nc(-c2ccc3c(c2)OCO3)cc(C(F)(F)F)n1)N1CCCCC1,-76*
CO[C@H]1CCN(C(=O)c2cnoc2C)[C@H]1Cc1ccccc1,47
Cc1cc(OC(C(=O)O)c2ccccc2)c2c(C)c(Cc3ccccc3)c(=O)oc2c1 (centres undefined),8
CC(=O)N1CCOC2CCN(C(=O)Cc3cccnc3)CCC21 (centres undefined),-43
Cn1ncc2c(Nc3ccc(C(=O)O)cc3)ncnc21,5
C/C(=N\NC(=S)N1CCC1)c1ccccn1,-80*
Cn1cc(C2COC3(CCCN(C(=O)c4ccccc4)C3)C2)cn1 (centres undefined),106
Cn1ccc2c(-c3ncc(F)c(N4CCOCC4)n3)ccnc21,145
COc1ccc(NCc2nc(-c3ccc(C)cc3)no2)cc1OC,-25
Cc1ccc2nc(C3CCCN3CC(=O)NCc3ccccn3)[nH]c2c1 (centres undefined),17
CCN(CC)c1ncnc2c1cnn2CC(=O)Nc1ccc(OC)cc1,89
O=C1c2ccccc2C(=O)N1CNc1ccc(N2CCOCC2)cc1,16
SMILES,Tg IFNy HTS
COCCO[C@H]1CCN(c2ccc(C)nn2)[C@H]1Cc1cnn(C)c1,4
Cc1ccc(-c2noc(-c3c(O)c4cc(F)ccc4n(C)c3=O)n2)cc1,19
COc1cccc(NC(=O)Nc2ccc(-c3nc(-c4ccccc4)co3)cc2)c1,48
COc1cccc(N2CC3(CCN(c4ccc(C)nn4)C3)CC2=O)c1 (centres undefined),0
COc1ccc(C(=O)c2ccc(C)cc2)c(O)c1,98
COc1ccc(-c2nc(C)c(CCNS(=O)(=O)c3ccc(Oc4ccccc4)cc3)s2)cc1OC,-97*
COC(=O)c1c(NCc2ccccc2Cl)c2ccccc2[nH]c1=O,3
Cc1ccc(CN2CCc3nc(N4CCCC4)nc(C)c3C2)cc1,-21
COc1ccc(Cc2nnc3sc(Cc4ccccc4)nn23)cc1,30
Cn1c(SCC(=O)N2CCN(C(=O)c3ccco3)CC2)nc2cccnc21,-6
Cc1oc(-c2cccc(Cl)c2)nc1CN1CCN(C(=O)NCCc2ccccc2)CC1,-49
Cc1ccc(C)c(-c2nc(CN3CCc4c(sc5c4CCCC5)C3c3ccccc3)c(C)o2)c1 (centres undefined),45
CN(C)CCN1C[C@H](NC(=O)c2cccn2C)[C@@H]2OCCC[C@@H]21,-1
C=CC(=O)Nc1cccc(Nc2nc(Nc3ccc(OCCOC)cc3)ncc2F)c1,-45
Cc1ccc(CN2Cc3[nH]nc(C(=O)N(C)Cc4ccccn4)c3C2)o1,-13
Cc1cc(C)cc(C(=O)Nc2ccc(-c3nc(Cn4cccn4)c(C)o3)cc2)c1,14
Cc1nonc1COc1ccccc1C(=O)Nc1nc(C(C)C)cs1,2
O=C(NCc1nc(Cc2cccs2)no1)c1cccc2ccnn12,-53
O=C([C@H]1CCC[C@]12CCN(Cc1ccccc1F)C2)N1CCOCC1,-2
COc1ccc(C(=O)N2CCN(c3ncnc4cc(C(C)(C)C)sc34)CC2)cc1OC,-85*
O=C(c1ccc(Br)cc1)N1CCc2c([nH]c3ccccc23)C1c1cccnc1 (centres undefined),-86*
Cc1ccc(NC(=O)c2nc(Nc3ccccc3)c3ccccc3n2)c(C)c1,-41
CCn1cnc2cc(NC(=O)CCN3C(=O)C4C5CCC(C5)C4C3=O)ccc21 (centres undefined),14
CCCSc1ncc(-c2nccn2Cc2cnn(CC)c2)cn1,4
CCOC(=O)C1CCCN(C(=O)c2cc3n(n2)CCCN(C)C3)C1 (centres undefined),28
SMILES,Tg IFNy HTS
Cc1noc(C)c1CN1CCCC2(CCN(S(=O)(=O)c3ccc(F)cc3)C2)C1 (centres undefined),-14
NC(=O)Cc1csc(NC(=O)C2CC(c3ccccc3Cl)=NO2)n1 (centres undefined),-7
CN1CCN(C2=Nc3ccccc3Sc3ccc(Cl)cc32)CC1,9
COCCn1c2c([n+](Cc3cnccn3)c1C)C(=O)c1ccccc1C2=O,-83*
CCc1cccc(NC(=O)C2=C(C)C(=O)OC23CCN(CC)CC3)c1,166
CCC(C)(C)C(=O)N1CCC(CO)(CCOc2ccccc2)CC1,66
Cc1c(CN2CCCC(c3nc(C(C)C)no3)C2)c2ccccc2n1CC(N)=O (centres undefined),-5
Cc1cc(C)cc(NC(=O)N2CCC3(CC2)Nc2cc(C)ccc2-n2cccc23)c1,-108*
COc1cc(-c2cnc(N)cn2)cc(OC)c1OC,8
O=C(CN1CCN(S(=O)(=O)N2CCCC2)CC1)NCC1COc2ccccc2O1 (centres undefined),7
CCC(=O)Nc1cccc(OCC(=O)N2CCC(Oc3ccc(C)cc3)CC2)c1,-19
CC(=O)NC12CC3CC(C1)CC(C(=O)NC(C)CCc1ccc(F)cc1)(C3)C2 (centres undefined),8
COC(=O)c1sccc1NC(=O)c1nc(-c2ccc(C)cc2)n2c1CCCCC2,-97*
Cc1ccc2[nH]c3c(c2c1)CCNC3=O,-93*
O=C(O)CCNC(=O)c1ccccc1,11
COc1ccc(S(=O)(=O)NCCc2sc(-c3cccc(F)c3)nc2C)cc1C,29
Cc1occc1C(=O)N1CCc2ncnc(N3CCOCC3)c2CC1,1
COc1cccc(C(=O)Nc2ccc(-c3nc(Cn4nc(C)cc4C)c(C)o3)cc2)c1,-62
Nc1ccc(Nc2nc(-c3ccccn3)cs2)cc1,286
C[C@@H]1CN([C@H](C)CO)S(=O)(=O)c2ccc(C#CCC3CCCC3)cc2O[C@@H]1CN(C)C(=O)c1cnccn1,-69
Cc1cc(CN2CCN(C3CCN(C)CC3)CC2)n[nH]1,-43
Cc1csc2c(N3CCC(O)(CO)CC3)ncnc12,2
O=C(Nc1ccccc1)Nc1ccc(Cl)cc1SCc1ccccc1,-77*
Cc1ccc(-c2nc(Cn3nnc(-c4nc(-c5ccc(OC(C)C)cc5)no4)c3C)c(C)o2)cc1,-39
CS(=O)(=O)N1CC[C@H]2OCC[C@@H](C(=O)N3CCCO3)[C@H]2C1,-14
Cc1cc(CNC(=O)c2cc3ccccc3s2)c2ccccc2n1,12
COc1ccc(C(=O)N2CCN(Cc3ccccc3CO)CC2)c(OC)n1,-9

# From PubChem
